# Experimental data as given in PubChem BioAssay AID1508601 (ICCB-Longwood Screening Facility, Harvard Medical School, 2020).
# In all, about 5,700 compounds went through this assay and about 85 (1%) were called active. No stated cut-off is given here; in the data, active means p53-positive nuclei above about 36% (passing the limit was not always enough); inactive means the rest. Shown is part of a subset that was picked to be rich in actives.
# How the values were obtained:
# [1] = p53 stabilisation in HPV-positive human cells, imaging, p53-positive nuclei imaging, 24 h, 48 h (AID 1508601); conditions: 24/48 h
# [2] = target: Cellular tumor antigen p53 (Homo sapiens) (UniProt P04637); assay: as above; conditions: 24/48 h, stronger effect = higher value
# [3] = measured here: cell number at 24 h, Library stock concentration: 3.33 mM
# [4] = measured here: cell number at 48 h, Library stock concentration: 3.33 mM
# [5] = Library stock concentration: 3.33 mM
# [6] = measured here: p53 positive nuclei at 24 h, Library stock concentration: 3.33 mM
# [7] = measured here: cell number at 24 h, concentration not given here
# [8] = measured here: cell number at 48 h, concentration not given here
# [9] = measured here: p53 positive nuclei at 24 h, concentration not given here
# Chain of Cellular tumor antigen p53 (Homo sapiens) (P04637 whole entry, looked up): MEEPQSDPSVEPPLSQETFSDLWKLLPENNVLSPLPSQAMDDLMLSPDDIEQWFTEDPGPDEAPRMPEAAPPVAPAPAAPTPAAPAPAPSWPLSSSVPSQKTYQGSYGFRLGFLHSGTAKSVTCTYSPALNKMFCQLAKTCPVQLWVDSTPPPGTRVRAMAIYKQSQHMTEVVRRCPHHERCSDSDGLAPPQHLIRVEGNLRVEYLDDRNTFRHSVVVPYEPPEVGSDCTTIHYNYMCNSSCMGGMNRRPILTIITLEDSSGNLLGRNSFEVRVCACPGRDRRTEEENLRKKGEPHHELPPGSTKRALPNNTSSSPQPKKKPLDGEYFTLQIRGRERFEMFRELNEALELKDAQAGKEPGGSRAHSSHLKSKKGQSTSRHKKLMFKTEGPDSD
compound,measurement,setting,value
CCc1c2c(nc3ccc(OC(=O)N4CCC(N5CCCCC5)CC4)cc13)-c1cc3c(c(=O)n1C2)COC(=O)[C@@]3(O)CC,"nuclei count, normalised",[1]; [3],44.3%
same,"nuclei count, normalised",[1]; [4],30.6%
same,"p53-positive nuclei, normalised",[2]; [5],-0.157% (inactive)
same,"p53-positive nuclei, normalised",[2]; [6],-0.474%
Cn1cc(C2=C(c3cn(CCCSC(=N)N)c4ccccc34)C(=O)NC2=O)c2ccccc21,"nuclei count, normalised","[1]; measured here: cell number at 24 h, Library stock concentration: 80 uM",108%
same,"nuclei count, normalised","[1]; measured here: cell number at 24 h, Library stock concentration: 400 uM",104%
same,"nuclei count, normalised","[1]; measured here: cell number at 24 h, Library stock concentration: 2 mM",97.9%
same,"nuclei count, normalised",[1]; [3],68.3%
same,"nuclei count, normalised","[1]; measured here: cell number at 24 h, Library stock concentration: 10 mM",38.8%
same,"nuclei count, normalised",[1]; [7],102%
same,"nuclei count, normalised","[1]; measured here: cell number at 48 h, Library stock concentration: 80 uM",114%
same,"nuclei count, normalised","[1]; measured here: cell number at 48 h, Library stock concentration: 400 uM",111%
same,"nuclei count, normalised","[1]; measured here: cell number at 48 h, Library stock concentration: 2 mM",98.9%
same,"nuclei count, normalised",[1]; [4],63.6%
same,"nuclei count, normalised","[1]; measured here: cell number at 48 h, Library stock concentration: 10 mM",29%
same,"nuclei count, normalised",[1]; [8],104%
same,"p53-positive nuclei, normalised",[2]; Library stock concentration: 80 uM,0.143% (inactive)
same,"p53-positive nuclei, normalised",[2]; Library stock concentration: 400 uM,-0.08% (inactive)
same,"p53-positive nuclei, normalised",[2]; Library stock concentration: 2 mM,3.66% (inactive)
same,"p53-positive nuclei, normalised",[2]; [5],23.8% (inactive)
same,"p53-positive nuclei, normalised",[2]; Library stock concentration: 10 mM,70.5% (active)
same,"p53-positive nuclei, normalised",[2]; concentration not given here,0.319% (inactive)
same,"p53-positive nuclei, normalised","[2]; measured here: p53 positive nuclei at 24 h, Library stock concentration: 80 uM",-0.111%
same,"p53-positive nuclei, normalised","[2]; measured here: p53 positive nuclei at 24 h, Library stock concentration: 400 uM",-0.0611%
same,"p53-positive nuclei, normalised","[2]; measured here: p53 positive nuclei at 24 h, Library stock concentration: 2 mM",3.9%
same,"p53-positive nuclei, normalised",[2]; [6],33.8%
same,"p53-positive nuclei, normalised","[2]; measured here: p53 positive nuclei at 24 h, Library stock concentration: 10 mM",47.3%
same,"p53-positive nuclei, normalised",[2]; [9],0.487%
CN(C)CCCn1cc(C2=C(c3c[nH]c4ccccc34)C(=O)NC2=O)c2ccccc21,"nuclei count, normalised",[1]; [3],108%
same,"nuclei count, normalised",[1]; [4],105%
same,"p53-positive nuclei, normalised",[2]; [5],0.0456% (inactive)
same,"p53-positive nuclei, normalised",[2]; [6],-0.293%
Cn1cc(C2=C(c3cn(CCCN)c4ccccc34)C(=O)NC2=O)c2ccccc21,"nuclei count, normalised",[1]; [7],114%
same,"nuclei count, normalised",[1]; [8],106%
same,"p53-positive nuclei, normalised",[2]; concentration not given here,0.117% (inactive)
same,"p53-positive nuclei, normalised",[2]; [9],0.12%
Cc1nsc(NC(=O)NCCC2CCCCCC2)n1,"nuclei count, normalised",[1]; [7],106%
same,"nuclei count, normalised",[1]; [8],112%
same,"p53-positive nuclei, normalised",[2]; concentration not given here,-0.14% (inactive)
same,"p53-positive nuclei, normalised",[2]; [9],-0.0933%
CC1(C)OC2C[C@H]3[C@@H]4CCC5=CC(=O)CC[C@]5(C)[C@]4(F)C(O)C[C@]3(C)[C@@]2(C(=O)CCl)O1 (some centres not stated),"nuclei count, normalised",[1]; [3],80.9%
same,"nuclei count, normalised",[1]; [4],80.1%
same,"p53-positive nuclei, normalised",[2]; [5],-0.151% (inactive)
same,"p53-positive nuclei, normalised",[2]; [6],-0.267%
O=C1O[C@H](C(O)CO)C(O)C1O (some centres not stated),"nuclei count, normalised",[1]; [3],110%
same,"nuclei count, normalised",[1]; [4],103%
same,"p53-positive nuclei, normalised",[2]; [5],-0.204% (inactive)
same,"p53-positive nuclei, normalised",[2]; [6],-0.283%
COc1ccc(F)c(F)c1C(=O)c1cnc(NC2CCN(S(C)(=O)=O)CC2)nc1N,"nuclei count, normalised",[1]; [3],43.7%
same,"nuclei count, normalised",[1]; [4],27.7%
same,"p53-positive nuclei, normalised",[2]; [5],67.1% (active)
same,"p53-positive nuclei, normalised",[2]; [6],73.8%
